From PubChem BioAssay
In the library only some 3.3% were active in any assay of this set; here they are far more common.
ERa coact inh: ER-alpha (human) coactivator binding inhibition; TR-FRET ER-alpha LBD / SRC-1 peptide, estradiol-bound; P03372; inhibition, % at 25.6 µM; actives 1.7% (n = 86,000); in the data active = inhibition above about 50%;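 also: 0% = receptor plus peptide control and 100% = peptide only without receptor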
PLK1 kinase inh: PLK1 (human) kinase inhibition. P53350. recombinant PLK1 kinase, TR-FRET peptide phosphorylation. inhibition, % at 10 µM. actives 0.53% (n = 97,000). AID 619;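 active = inhibition of 50% or more in the single-concentration screen; inactive = inhibition below 50%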;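 also: 0% = DMSO max control and 100% = H-89 dihydrochloride min control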
ERb SRC1 inh: ER-beta (human) coactivator binding inhibition | AID 633 | Q92731 | TR-FRET ER-beta LBD / SRC1-Cy5 peptide binding; receptor agonist-loaded with 1 µM estradiol | actives 1.3% (n = 86,000) | inhibition, % at 25.6 µM;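 active = compounds whose percent inhibition of the receptor-coactivator binding signal exceeds about 50% in the single-dose screen, limit read from the data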;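 also: 0% = receptor plus peptide wells without compound and 100% = peptide-only wells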
Plk1 PBD FP: blocks phosphopeptide binding to human Plk1 polo box domain. P53350. inhibition, %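 (tested at about 20 µM)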. actives 0.13% (n = 97,000). AID 693. Plk1 PBD phosphopeptide binding, fluorescence polarization; in the data active = inhibition above about 34%, passing the limit was not always enough
Smad3 FoxH1 inh: Smad3 (human) transcription factor binding inhibition; inhibition, % at 25 µM; TR-FRET Smad3/Dy647-FoxH1 peptide binding, europium anti-His; actives 0.29% (n = 88,000);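 active = compounds that reduce the energy-transfer binding signal between the protein and its labelled peptide by more than half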;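 also: 0% = Smad3 plus labelled peptide maximal FRET and 100% = peptide-only background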
Target sequence (P84022 whole entry, looked up): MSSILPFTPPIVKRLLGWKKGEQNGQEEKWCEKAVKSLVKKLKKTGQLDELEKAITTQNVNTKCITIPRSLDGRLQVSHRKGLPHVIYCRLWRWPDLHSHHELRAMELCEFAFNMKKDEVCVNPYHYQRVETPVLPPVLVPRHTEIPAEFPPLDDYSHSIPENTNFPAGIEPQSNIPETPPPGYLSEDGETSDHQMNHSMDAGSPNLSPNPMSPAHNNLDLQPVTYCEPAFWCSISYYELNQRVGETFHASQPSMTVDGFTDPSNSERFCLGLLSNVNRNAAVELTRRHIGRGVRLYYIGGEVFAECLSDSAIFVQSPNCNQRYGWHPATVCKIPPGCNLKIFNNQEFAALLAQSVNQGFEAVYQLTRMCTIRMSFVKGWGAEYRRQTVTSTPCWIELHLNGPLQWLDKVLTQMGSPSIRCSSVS
ERa SRC1 pot: enhances coactivator binding to human estrogen receptor alpha | P03372 | TR-FRET ERalpha-LBD/SRC-Cy5 coactivator binding, 2 h; 100 = basal binding, no effect | coactivator binding (% of control), % at 25.6 µM | actives 1.3% (n = 86,000); in the data active = activity above about 200%;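 also: binding measured in presence of low estradiol as agonist stimulus; 0% = peptide alone without receptor and 100% = receptor with peptide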
The depositor's hits bear a star; i = inactive; nt = not tested or not shown; [ ] = dose if it differs, or a comment.

SMILES | ERa coact inh | PLK1 kinase inh | ERb SRC1 inh | Plk1 PBD FP | Smad3 FoxH1 inh | ERa SRC1 pot
C[N+]1([C@H](CO)Cc2c[nH]c3ccccc23)Cc2ccccc2C1 | nt | nt | nt | nt | 3 | nt
Cc1[nH]nc(SCC(=O)N2CCCCC2)c1[N+](=O)[O-] | -7 | -3 | -4 | -32 | 5 | 691*[fluorescence artefact?]
COc1ccc(C(=O)OCc2cc3cccc(C)c3[nH]c2=O)cc1 | 21 | -134 | 32 | 8 | -1 | 217*[fluorescence artefact?]
NC(=O)NC(=O)[C@H]1CCCC[C@@H]1C(=O)O | nt | nt | nt | nt | -5 | nt
CCOC(=O)CSc1nn(C)c(=S)s1 | 65* | -13 | 21 | -21 | -3 | 33
O=C(O)c1c(NC(=O)c2cccc3ccccc23)sc2c1CCC2 | 0 | -8 | -2 | 5 | 3 | 95
CCCSc1nnc(-c2c[nH]c3ccccc23)n1C | 12 | 64* | 6 | 4 | -6 | 86
Cc1cccc(CSc2nc3c(cc2C#N)CCC3)c1 | 21 | -21 | 68*[fluorescence artefact?] | 28 | 58*[fluorescence artefact?] | 179
O=C(Nc1cc(Sc2ccccn2)cc([N+](=O)[O-])c1)c1ccc([N+](=O)[O-])cc1 | nt | -11 | nt | 9 | nt | nt
CC1CN(Cc2nc3c(c(=O)n(C)c(=O)n3C)n2CCc2ccccc2)CC(C)O1 (stereo not given) | 2 | -11 | -5 | 1 | -4 | 112
CCCc1cc(N2CCN(c3ccccn3)CC2)n2nc(C)c(-c3ccccc3)c2n1 | 5 | -9 | 25 | -5 | 13 | 242*[fluorescence artefact?]
O=C(CSc1nnc(-c2ccco2)n1Cc1ccco1)N1CCOCC1 | 7 | nt | 4 | nt | 2 | 96
CCN1CCN(Cc2c(O)c(Cl)cc3c(C)cc(=O)oc23)CC1 | 48 | -4 | 63* | -1 | 12 | 42
Cn1c(C(=O)Nc2ccc3c(c2)OCO3)cc2c(=O)n(C)c3ccccc3c21 | 77* | nt | 59* | nt | 7 | 66
N[C@H](C(=O)O)[C@@H](O)c1cnc[nH]1 | nt | nt | nt | nt | 16 | nt
CCCc1cc(=O)n2[nH]c(C)c(-c3ccccc3)c2n1 | 6 | nt | -2 | nt | -2 | 90
CC(C)NC(=O)c1ccc(COCC(F)(F)C(F)F)cc1 | -5 | 10 | -18 | 0 | 65* | 108
C=CCn1c(SCc2cc(=O)n3ccsc3n2)nnc1C1CCCCC1 | 82*[fluorescence artefact?] | -9 | 55*[fluorescence artefact?] | -8 | 1 | 75
COc1ccc(S(=O)(=O)c2c(N)n(Cc3ccco3)c3nc4ccccc4nc23)cc1 | 83*[fluorescence artefact?] | 21 | 78*[fluorescence artefact?] | -15 | 9 | 37
COc1ccc(Nc2nnc(-c3ccc(N4CCOCC4)c([N+](=O)[O-])c3)c3ccccc23)cc1 | nt | 0 | nt | -10 | nt | nt
CCOc1ccc(-c2nnn(CC(=O)c3ccc4c(c3)OCCO4)n2)cc1 | -11 | -9 | -21 | 1 | 1 | 213*
CCn1ncc2c(OCc3ccc(C#N)cc3)cc(C)nc21 | 5 | 1 | 4 | -2 | 0 | 100
CCOc1ccc(C(=O)Nc2cc(C)c3c(=O)oc4ccccc4c3n2)cc1 | 33 | i | 25 | 25 | 16 | 315*[fluorescence artefact?]
Cc1cc(=O)oc2c(CN3CCC(C)CC3)c(O)c(Cl)cc12 | 67* | -18 | 69*[fluorescence artefact?] | 0 | 9 | 41
O=C(O)Cc1c[nH]c2ccc(F)cc12 | nt | nt | nt | nt | -1 | nt
SMILES | ERa coact inh | PLK1 kinase inh | ERb SRC1 inh | Plk1 PBD FP | Smad3 FoxH1 inh | ERa SRC1 pot
O=C(CSc1cccc(C(F)(F)F)c1)NC(=O)NCc1ccco1 | 53* | nt | 29 | nt | 2 | 76
O=S(=O)(O)c1nc2ccccc2n1Cc1ccccc1 | 0 | 16 | 63* | -23 | 12 | 100
CCCCN(C)CCNC(=O)c1c[nH]c2ccc(S(=O)(=O)N(CC)CC)cc2c1=O | -3 | 0 | -1 | -9 | 9 | 125
Nc1c(N2CCOCC2)cc(Cl)c2nonc12 | -11 | -10 | -5 | -11 | -9 | 91
N#CC(c1ccc(O)cc1)N1CCOCC1 (stereo not given) | -15 | -14 | -24 | 2 | -1 | 112
Cc1cc(C)c2cc3c(ccn3C3OC[C@H](O)[C@H](O)[C@H]3O)cc2n1 (stereo not given in full) | 18 | -10 | 52*[fluorescence artefact?] | -27 | 4 | 83
Cc1ccc(N2CCN(CCC(=O)O)CC2)cc1 | nt | nt | nt | nt | -1 | nt
CC1CCC(n2c(=S)[nH]c3ccccc3c2=O)CC1 (stereo not given) | -9 | -6 | 18 | -29 | 0 | 218*[fluorescence artefact?]
COc1ccc(-c2nc(C)c(C(C)=O)n2O)cc1OC | -5 | -11 | -4 | 7 | -5 | 95
CC(=O)O[C@H]1CC[C@@]2(C)C(=CC[C@@H]3[C@H]4CC[C@@H]([C@H](C)C(=O)O)[C@]4(C)CC[C@H]32)C1 | nt | nt | nt | nt | 52* | nt
CCn1c(NCc2cccs2)nc2ccccc21 | 67*[fluorescence artefact?] | -4 | -11 | -16 | 2 | 96
O=C(O)c1ccc(S(=O)(=O)N=Nc2c(O)[nH]c3ccccc23)cc1 | nt | nt | nt | nt | 40 | nt
Cn1nc(C(=O)Nc2c(-c3ccccc3)nc3sccn23)c2ccccc2c1=O | 62*[fluorescence artefact?] | 1 | 16 | -3 | 3 | 85
COc1ccc(N2CCN(C(=O)Cn3nnc(-c4cccs4)n3)CC2)cc1 | -9 | -7 | -11 | 8 | 7 | 136
O=C(CSc1nnc(-c2cccs2)n1-c1ccccc1)N1CCc2ccccc21 | 12 | -26 | -1 | 8 | i | 925*[fluorescence artefact?]
O=C1NCCN1CCNS(=O)(=O)c1ccc2ccccc2c1 | 58*[fluorescence artefact?] | -7 | -8 | -8 | 0 | 122
NC(=O)Cc1c[nH]c2cccc(O)c12 | 73*[fluorescence artefact?] | nt | 93*[fluorescence artefact?] | nt | -13 | 54
O=C(COC(=O)C1=Cc2ccccc2OC1)NC1CCCC1 | nt | -12 | nt | 13 | nt | nt
COC(=O)c1ccccc1NC(=O)c1cc2ncc(Br)cn2n1 | 27 | -9 | 33 | 0 | -73 | 579*[fluorescence artefact?]
O=C(Nc1nnc(-c2ccc(Cl)s2)o1)C1CCCCC1 | 12 | -4 | 3 | 18 | -17 | 93
CC(C)CCC[C@@H](C)[C@@H]1CC[C@@H]2[C@H]3CC[C@H]4C[C@@H](N)CC[C@]4(C)[C@@H]3CC[C@]21C | nt | nt | nt | nt | -1 | nt
CC(=O)CSCc1ccccn1 | nt | nt | nt | nt | 29 | nt
COc1ccccc1NC(=O)CSc1nnc(COc2ccc(Cl)cc2)n1Cc1ccco1 | -2 | -15 | -3 | 14 | 5 | 100
OC(COc1c(Cl)cc(Cl)cc1Cl)CN1CCCCC1 (stereo not given) | -2 | 54* | -10 | -1 | -2 | 115
CCOCCCNC(=O)c1cccs1 | 3 | -10 | -2 | 12 | -3 | 97
O=C(O)[C@@H]1[C@H](C(=O)O)[C@@H](C(=O)O)C[C@H]1C(=O)O | nt | nt | nt | nt | 11 | nt
COc1cc2cc(CN(CCN3CCCC3)C(=O)Nc3ccc(F)cc3)c(=O)[nH]c2cc1OC | -1 | 8 | -5 | -6 | -9 | 95
